Assay [1] has as its target Retinoic acid receptor RXR-alpha (Homo sapiens) (UniProt P19793). In words: ATG_RXRa_TRANS: Attagene TRANS-FACTORIAL HepG2 Assay for human Retinoid X Receptor alpha (RXRa) (AID 2283012; active = hit-call score of the fitted dose curve at least 0.9, where 1 is the maximum). Put shortly: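 Chimeric NR-GAL4 trans-activation in HepG2, 24 h treatment; reporter transcripts quantified by fluorescence on capillary electrophoresis, analysed for upward change from DMSO.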

Assay [2] has as its target human Thyroid Receptor alpha (THRa1), THRA (gene 7067) (UniProt P10827). Description: ATG_THRa1_TRANS: Attagene TRANS-FACTORIAL HepG2 Assay for human Thyroid Receptor alpha (THRa1) (AID 2283014; active = hit-call score of the fitted dose curve at least 0.9, where 1 is the maximum). Put shortly:
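Measured here is mRNA from a GAL4-UAS reporter in transfected HepG2 cells carrying a Gal4-fused receptor, 24 h post-dose. DMSO served as negative control and baseline.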

Read-out in assay [3]: E-selectin (Homo sapiens) (UniProt P16581)
In words: BSK_3C_Eselectin: BioMAP Diversity Plus: 3C Assay for Eselectin Biomarker Activity (AID 2283015).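 As to outcome: cell surface E-selectin protein quantified by ELISA 24 h after dosing.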 The following applies: primary human endothelial cells (HUVEC); actives raise or lower the signal. An outline of the steps:
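Endpoint derived by bidirectional fitting against DMSO vehicle; signal is ELISA-detected E-selectin from primary HUVEC at 24 h post-dosing, with parallel SRB staining (0.1% SRB, 560 nm) flagging cytotoxicity.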

Read-out in assay [4]: Interleukin-1 alpha (IL1a), IL1A (gene 3552)
In words: BSK_BE3C_IL1a: BioMAP Diversity Plus: BE3C Assay for Interleukin-1 alpha (IL1a) Biomarker Activity (AID 2283016). The following applies: primary human bronchial epithelial cells; actives raise or lower the signal. An outline of the steps:
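Measured in human lung primary bronchial epithelial cells: IL-1a by ELISA at 24 h after dosing, with bidirectional fitting against DMSO.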

Read-out in assay [5]: Monocyte Chemoattractant Protein-1 (MCP1), CCL2 (gene 6347)
In words: BSK_3C_MCP1: BioMAP Diversity Plus: 3C Assay for Monocyte Chemoattractant Protein-1 (MCP1) Biomarker Activity (AID 2283017). The following applies: primary human endothelial cells (HUVEC); actives raise or lower the signal. An outline of the steps:
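Using human vascular primary endothelium, researchers measured MCP-1 by ELISA 24 h after treatment, with DMSO serving as negative control for bidirectional fitting.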

Read-out in assay [6]: Monocyte Chemoattractant Protein-1 (MCP1), CCL2 (gene 6347)
In words: BSK_4H_MCP1: BioMAP Diversity Plus: 4H Assay for Monocyte Chemoattractant Protein-1 (MCP1) Biomarker Activity (AID 2283018). The conditions noted are these: primary human endothelial cells (HUVEC); actives raise or lower the signal. An outline of the steps: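 Primary human umbilical vein endothelium is exposed to chemical for 24 h before MCP-1 is assayed by ELISA. Concentration-response fitted bidirectionally relative to DMSO.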

Read-out in assay [7]: Human Leukocyte Antigen - DR isotype (HLADR), HLA-DRA (gene 3122)
In words: BSK_3C_HLADR: BioMAP Diversity Plus: 3C Assay for Human Leukocyte Antigen - DR isotype (HLADR) Biomarker Activity (AID 2283019).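 As to outcome: ELISA of cell-surface HLA-DR on HUVEC 24 h after dosing.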 The following applies: primary human endothelial cells (HUVEC); actives raise or lower the signal. An outline of the steps: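 Compound added to primary HUVEC cultures, 24 h incubation, then HLA-DR determined by ELISA; endpoint derived by bidirectional fitting relative to DMSO negative control.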

Read-out in assay [8]: Interleukin-8 (IL8), CXCL8 (gene 3576)
Description: BSK_3C_IL8: BioMAP Diversity Plus: 3C Assay for Interleukin-8 (IL8) Biomarker Activity (AID 2283020). The conditions noted are these: primary human endothelial cells (HUVEC); actives raise or lower the signal. Put shortly:
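Using DMSO-treated wells as the baseline, bidirectional curve fitting was applied to ELISA-measured IL-8 from human umbilical vein endothelial cultures sampled 24 h after compound addition.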

Read-out in assay [9]: Monokine induced gamma interferon (MIG), CXCL9 (gene 4283)
Description: BSK_3C_MIG: BioMAP Diversity Plus: 3C Assay for Monokine induced gamma interferon (MIG) Biomarker Activity (AID 2283021).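 As to AC50: MIG protein level measured by immunoassay in the treated endothelial cultures.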 The conditions noted are these: primary human endothelial cells (HUVEC); actives raise or lower the signal. An outline of the steps: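 ELISA-measured MIG in dosed HUVEC 3C cultures at 24 h, analysed by bidirectional fitting with DMSO defining baseline activity.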

Assay [10] is described as follows: BSK_3C_SRB: Viability Assessment in the BioMAP Diversity Plus: 3C Assay (AID 2283023).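 Also: cells read 24 h after compound dosing; fitted both ways against DMSO so a hit may be signal rise or drop.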 The following applies: primary human endothelial cells (HUVEC). An outline of the steps: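 Overt cytotoxicity is gauged in parallel confluent HUVEC cultures by SRB total-protein staining at the time of biomarker measurement, 24 h after dosing. Gain or loss of signal is fitted versus DMSO.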

Read-out in assay [11]: Matrix Metallopeptidase 1 (MMP1), MMP1 (gene 4312)
In words: BSK_BE3C_MMP1: BioMAP Diversity Plus: BE3C Assay for Matrix Metallopeptidase 1 (MMP1) Biomarker Activity (AID 2283024). The following applies: primary human bronchial epithelial cells; actives raise or lower the signal. Put shortly: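 In this multiplexed primary-cell system, human bronchial epithelium received chemicals for 24 h before an ELISA for MMP1. Values reflect bidirectional fits normalised to the DMSO baseline.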

Read-out in assay [12]: Pselectin, SELP (gene 6403)
In words: BSK_4H_Pselectin: BioMAP Diversity Plus: 4H Assay for Pselectin Biomarker Activity (AID 2283026). The conditions noted are these: primary human endothelial cells (HUVEC); actives raise or lower the signal. Put shortly: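 Bidirectional fits against DMSO gave the endpoint. Cells: primary human umbilical vein endothelium, chemical-treated for 24 h before ELISA detection of P-selectin.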

Assay [13] in a line: BSK_4H_SRB: Viability Assessment in the BioMAP Diversity Plus: 4H Assay (AID 2283027).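 Also: cells exposed to compound for 24 h before staining.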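 As to AC50: curves fitted both ways versus DMSO so AC50 may be loss or gain.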 The conditions noted are these: primary human endothelial cells (HUVEC). An outline of the steps: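 HUVEC, 24 h post-dose; 10% TCA fix, 0.1% SRB stain, A560 nm. Total protein = overt cytotoxicity, parallel to biomarker read. Bidirectional fit vs DMSO baseline.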
Assay [14] is described as follows: BSK_BE3C_SRB: Viability Assessment in the BioMAP Diversity Plus: BE3C Assay (AID 2283028). The conditions noted are these: primary human bronchial epithelial cells. An outline of the steps: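 SRB total-protein staining (0.1%, after TCA fixation) of chemically dosed human bronchial epithelial primary cells at 24 h; DMSO serves as the negative control for bidirectional curve fitting.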

Read-out in assay [15]: Urokinase-type plasminogen activator receptor (uPAR), PLAUR (gene 5329)
In words: BSK_4H_uPAR: BioMAP Diversity Plus: 4H Assay for Urokinase-type plasminogen activator receptor (uPAR) Biomarker Activity (AID 2283030). The following applies: primary human endothelial cells (HUVEC); actives raise or lower the signal. An outline of the steps: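 Endpoint derived via bidirectional curve fitting against DMSO baseline; readout was ELISA detection of uPAR on umbilical vein endothelial cells at 24 h post-treatment, with SRB-stained parallel cultures assessing cytotoxicity.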

Read-out in assay [16]: Vascular endothelial growth factor receptor 2 (Homo sapiens) (UniProt P35968)
In words: BSK_4H_VEGFRII: BioMAP Diversity Plus: 4H Assay for Vascular endothelial growth factor receptor 2 (VEGFR2) Biomarker Activity (AID 2283031).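 As to AC50: cell-surface VEGFR2 protein level quantified by ELISA.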 The conditions noted are these: primary human endothelial cells (HUVEC); actives raise or lower the signal. An outline of the steps:
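In this multiplexed HUVEC system, biomarker ELISA was performed after 24 h chemical exposure. Parallel SRB staining (TCA fixation, 560 nm) tracked cytotoxicity; DMSO served as baseline.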

Read-out in assay [17]: Human Leukocyte Antigen - DR isotype (HLADR), HLA-DRA (gene 3122)
Description: BSK_BE3C_HLADR: BioMAP Diversity Plus: BE3C Assay for Human Leukocyte Antigen - DR isotype (HLADR) Biomarker Activity (AID 2283032). The conditions noted are these: primary human bronchial epithelial cells; actives raise or lower the signal. An outline of the steps:
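BioMAP BE3C format: human bronchial epithelium, 24 h compound treatment, ELISA detection of HLA-DR, with bidirectional analysis relative to DMSO.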

Read-out in assay [18]: Vascular cell adhesion molecule 1 (VCAM1), VCAM1 (gene 7412)
In words: BSK_4H_VCAM1: BioMAP Diversity Plus: 4H Assay for Vascular cell adhesion molecule 1 (VCAM1) Biomarker Activity (AID 2283033).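 As to outcome: cell-surface VCAM-1 protein measured by ELISA.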 The conditions noted are these: primary human endothelial cells (HUVEC); actives raise or lower the signal. Put shortly: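 In this human endothelial (HUVEC) system, biomarker ELISA was run 24 h after compound addition, and total protein in parallel wells was assessed by SRB at 560 nm; DMSO served as negative control.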

Assay [19] has as its target human Vitamin D Receptor (VDR), VDR (gene 7421) (UniProt P11473). Description: ATG_VDR_TRANS: Attagene TRANS-FACTORIAL HepG2 Assay for human Vitamin D Receptor (VDR) (AID 2283022; active = hit-call score of the fitted dose curve at least 0.9, where 1 is the maximum). An outline of the steps: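 Multiplexed TRANS reporter in HepG2; 24 h treatment; reporter mRNA by RT-PCR plus capillary electrophoresis; upregulation scored relative to DMSO.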

Inconclusive results are not listed. Calls of active or inactive are those of the source. The calls were made as follows, unless noted: active = hit-call score of the fitted dose curve at least 0.9, where 1 is the maximum; inactive = score below 0.9.

Among the data in PubChem BioAssay (EPA / NIEHS) are outcome and AC50 values, retold here.

E-selectin (Homo sapiens), sequence (P16581 whole entry, looked up): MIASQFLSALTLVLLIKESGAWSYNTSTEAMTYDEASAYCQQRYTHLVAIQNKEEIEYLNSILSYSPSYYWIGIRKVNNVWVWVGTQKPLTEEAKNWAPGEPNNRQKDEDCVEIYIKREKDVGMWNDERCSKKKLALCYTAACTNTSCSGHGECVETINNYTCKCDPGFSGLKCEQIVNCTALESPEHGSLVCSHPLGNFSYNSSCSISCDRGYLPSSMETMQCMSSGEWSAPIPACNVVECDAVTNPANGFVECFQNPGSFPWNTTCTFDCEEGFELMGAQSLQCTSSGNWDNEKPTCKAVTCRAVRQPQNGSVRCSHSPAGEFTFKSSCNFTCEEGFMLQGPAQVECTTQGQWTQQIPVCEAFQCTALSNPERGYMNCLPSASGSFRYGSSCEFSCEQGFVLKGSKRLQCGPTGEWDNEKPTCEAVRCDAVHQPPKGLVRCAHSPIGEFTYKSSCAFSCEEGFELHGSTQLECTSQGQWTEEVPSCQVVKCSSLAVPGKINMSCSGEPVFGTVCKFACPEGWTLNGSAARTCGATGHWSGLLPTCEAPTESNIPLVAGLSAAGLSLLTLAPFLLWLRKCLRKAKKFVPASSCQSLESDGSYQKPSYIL
human Vitamin D Receptor (VDR), VDR (gene 7421), sequence (P11473 whole entry, looked up): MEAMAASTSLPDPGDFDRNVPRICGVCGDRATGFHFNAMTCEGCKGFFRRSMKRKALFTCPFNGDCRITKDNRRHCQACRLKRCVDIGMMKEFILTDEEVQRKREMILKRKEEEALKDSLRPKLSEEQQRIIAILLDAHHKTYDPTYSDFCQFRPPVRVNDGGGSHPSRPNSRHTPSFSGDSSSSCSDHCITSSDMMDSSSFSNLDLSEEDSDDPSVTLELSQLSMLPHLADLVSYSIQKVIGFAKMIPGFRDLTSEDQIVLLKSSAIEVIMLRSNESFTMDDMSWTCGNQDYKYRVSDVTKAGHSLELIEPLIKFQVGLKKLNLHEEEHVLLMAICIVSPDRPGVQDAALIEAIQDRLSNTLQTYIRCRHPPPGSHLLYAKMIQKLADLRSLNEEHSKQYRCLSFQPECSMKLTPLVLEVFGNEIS
human Thyroid Receptor alpha (THRa1), THRA (gene 7067), sequence (P10827 whole entry, looked up, the tested form may be a part): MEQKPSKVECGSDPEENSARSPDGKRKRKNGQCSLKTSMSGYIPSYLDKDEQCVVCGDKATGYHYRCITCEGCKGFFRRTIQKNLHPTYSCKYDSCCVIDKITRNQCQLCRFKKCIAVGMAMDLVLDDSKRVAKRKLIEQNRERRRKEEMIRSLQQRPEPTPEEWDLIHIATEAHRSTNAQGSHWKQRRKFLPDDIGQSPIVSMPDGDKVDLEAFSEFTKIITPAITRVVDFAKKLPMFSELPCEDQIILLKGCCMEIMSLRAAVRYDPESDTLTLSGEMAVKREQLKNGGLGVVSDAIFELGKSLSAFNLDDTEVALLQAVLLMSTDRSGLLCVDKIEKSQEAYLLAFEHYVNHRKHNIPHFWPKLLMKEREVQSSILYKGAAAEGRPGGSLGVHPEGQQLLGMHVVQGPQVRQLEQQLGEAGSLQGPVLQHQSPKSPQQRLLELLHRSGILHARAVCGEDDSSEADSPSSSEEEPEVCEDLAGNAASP
Retinoic acid receptor RXR-alpha (Homo sapiens), sequence (P19793 whole entry, looked up, the tested form may be a part): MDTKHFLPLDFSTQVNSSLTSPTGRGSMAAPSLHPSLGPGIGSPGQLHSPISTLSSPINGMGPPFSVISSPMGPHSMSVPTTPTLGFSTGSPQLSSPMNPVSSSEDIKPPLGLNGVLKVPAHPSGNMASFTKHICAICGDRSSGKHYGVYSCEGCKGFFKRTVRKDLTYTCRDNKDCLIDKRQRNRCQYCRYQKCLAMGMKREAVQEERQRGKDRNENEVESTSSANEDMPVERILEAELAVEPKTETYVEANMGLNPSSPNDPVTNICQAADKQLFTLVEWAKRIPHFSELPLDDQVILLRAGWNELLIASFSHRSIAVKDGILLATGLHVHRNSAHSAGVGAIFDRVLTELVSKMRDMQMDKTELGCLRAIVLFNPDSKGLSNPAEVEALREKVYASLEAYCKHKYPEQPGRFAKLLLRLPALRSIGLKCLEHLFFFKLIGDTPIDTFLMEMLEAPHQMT

In the case of `C=CC(=O)OCC(Br)CBr` (configuration not stated), the call in [1], in assay [2], in [11] and in [14] was inactive. Moreover, the concentration at half-maximal activity (AC50) (commonly the concentration giving half of the maximal activity seen) is 20 µM (active) in [3]; 20 µM (active) in assay [4]; 31.8 µM (active) in assay [5]; 26.6 µM (active) in assay [6]; 5.44 µM (active) in [7]; 20 µM (active) in assay [8]. The AC50 in [9] was 33 µM (active); in assay [10], 32.5 µM (active); in assay [12], 20 µM (active); in assay [13], 31.6 µM (active); in assay [15], 32.4 µM (active); in assay [16], 37 µM (active). Moreover, the AC50 is 14.4 µM (active) in [17] and 20 µM (active) in [18].

Regarding `CC=C1CC2C=CC1C2` (configuration not stated), the compound was classed as inactive in assay [1], in assay [2] and in assay [19].

As for `CCO[Si](CCCN=C=O)(OCC)OCC`, the outcome in assay [1], in assay [2], in [3], in assay [4], in [5] and in assay [6] was inactive. Further, the outcome in assay [7], in assay [8], in [9], in assay [19], in assay [10] and in assay [11] was inactive. The result in [12], in assay [13], in assay [14], in assay [15], in assay [16] and in assay [17] was inactive. The outcome in assay [18] was inactive.

Consider `CN(C)CCCN(C)C`, for which the call in [1], in [2] and in [19] was inactive.

Regarding `O=C(O)c1ccccc1Nc1cccc(C(F)(F)F)c1`, the compound was called inactive in assay [1], in assay [2] and in assay [19].

As for `CC(=O)OCC(=O)[C@@]12N=C(C)O[C@@H]1C[C@H]1[C@@H]3CCC4=CC(=O)C=C[C@]4(C)[C@H]3[C@@H](O)C[C@@]12C`, the AC50 in assay [1] is 16.7 µM (active). The outcome in [2] was inactive.

Turning to `C/C=C\C/C=C/CCCCCCCCOC(C)=O`, the compound was called inactive in [1], in assay [2], in assay [5], in assay [6], in [8] and in assay [9]. In addition, the compound was called inactive in assay [19], in assay [10], in assay [11], in assay [14], in [15] and in [16]. Further, the AC50 is 19.6 µM (active) in assay [3]; 12.1 µM (active) in assay [4]; 27 µM (active) in [7]; 20 µM (active) in assay [12]; 12.7 µM (active) in [13]; 25.7 µM (active) in assay [17]. In addition, the AC50 in assay [18] is 29.3 µM (active).
